The whole screen tested about 400,000 compounds, of which about 2,100 (0.53%) were called active. Roughly 14% stayed inconclusive and do not appear here. How the calls were made is not given here. This excerpt belongs to a sample that is enriched for actives.

For the experiment, the target named is Ataxin-2 (Homo sapiens) (UniProt Q99700). As to the kind of experiment: qHTS for Inhibitors of ATXN expression. In kind it is functional. (In general: In qHTS, concentration-response curves come from the screen itself.)
Ataxin-2 (Homo sapiens), sequence (Q99700 whole entry): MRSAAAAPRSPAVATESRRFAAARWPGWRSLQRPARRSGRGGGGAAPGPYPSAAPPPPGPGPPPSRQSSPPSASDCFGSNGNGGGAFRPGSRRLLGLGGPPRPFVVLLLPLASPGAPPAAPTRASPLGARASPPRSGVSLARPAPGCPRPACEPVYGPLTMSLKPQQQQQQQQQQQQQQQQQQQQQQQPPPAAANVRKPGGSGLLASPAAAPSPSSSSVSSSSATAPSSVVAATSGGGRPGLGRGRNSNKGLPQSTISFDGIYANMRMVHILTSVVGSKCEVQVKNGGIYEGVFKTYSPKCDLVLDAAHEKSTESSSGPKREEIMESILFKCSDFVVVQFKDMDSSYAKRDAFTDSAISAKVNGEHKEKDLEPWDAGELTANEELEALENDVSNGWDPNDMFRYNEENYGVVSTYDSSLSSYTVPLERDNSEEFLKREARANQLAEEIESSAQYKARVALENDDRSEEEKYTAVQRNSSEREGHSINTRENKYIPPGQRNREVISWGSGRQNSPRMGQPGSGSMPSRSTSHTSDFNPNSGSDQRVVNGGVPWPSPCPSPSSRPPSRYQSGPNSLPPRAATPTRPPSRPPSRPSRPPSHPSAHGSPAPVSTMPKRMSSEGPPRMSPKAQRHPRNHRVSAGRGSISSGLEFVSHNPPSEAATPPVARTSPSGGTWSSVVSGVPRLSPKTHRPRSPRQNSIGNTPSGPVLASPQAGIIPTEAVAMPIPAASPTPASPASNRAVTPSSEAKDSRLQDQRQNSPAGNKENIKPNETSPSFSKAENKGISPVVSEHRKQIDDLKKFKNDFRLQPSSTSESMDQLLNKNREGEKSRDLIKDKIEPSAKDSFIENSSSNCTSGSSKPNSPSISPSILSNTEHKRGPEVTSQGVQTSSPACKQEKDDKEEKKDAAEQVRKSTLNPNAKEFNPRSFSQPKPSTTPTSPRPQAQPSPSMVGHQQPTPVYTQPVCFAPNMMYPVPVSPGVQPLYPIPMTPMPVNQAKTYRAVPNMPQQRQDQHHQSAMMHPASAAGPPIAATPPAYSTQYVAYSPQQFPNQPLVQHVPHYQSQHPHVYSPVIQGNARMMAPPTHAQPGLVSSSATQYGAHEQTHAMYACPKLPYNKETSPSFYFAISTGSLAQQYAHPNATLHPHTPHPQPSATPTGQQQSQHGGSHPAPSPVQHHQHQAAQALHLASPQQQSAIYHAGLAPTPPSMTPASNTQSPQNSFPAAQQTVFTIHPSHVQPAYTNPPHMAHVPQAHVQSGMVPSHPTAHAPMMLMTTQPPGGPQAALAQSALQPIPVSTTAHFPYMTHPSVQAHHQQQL
For `O=[N+]([O-])c1ccc(NN=Cc2ccccc2O)nc1`, the Potency was 20 µM (active).
For `Oc1ccc(/C=C/c2ccc3ccccc3n2)cc1`, the Potency result was “inactive”.
As to `O=C(CCl)Nc1cccc(S(=O)(=O)NC2=NCCC2)c1`, the Potency was 12.6 µM (active).
On to `O=C(Nc1cccc(Cl)c1)Nc1sccc1-c1nc2ccccc2s1`, for which the Potency entry was “inactive”.
The value for `CC(C)CN=C(S)N1CCN(c2nc3ccccc3s2)CC1` was “inactive”.
For `NC(=O)c1c(NC(=O)c2ccc(S(=O)(=O)N3CCOCC3)cc2)sc2c1CCCCC2`, the Potency result was “inactive”.
For `CCCCc1c(-c2ccc(OC)c(OC)c2)ncn1CCc1ccccc1OC`, the Potency is 22.4 µM (active).
For `Nc1nc(N)c2ncc(C(=O)CCc3ccccc3)nc2n1` the value was “inactive”; for `CCc1nnc(NS(=O)(=O)c2ccc(N/C=C\C(=O)c3cccc(OC)c3)cc2)s1`, “inactive”.
The value for `COc1ccc(S(=O)(=O)NCCc2cn3nc(C)c(C)nc3n2)cc1` was “inactive”; that for `O=C(C[C@H]1C[C@H](C(=O)N2CCCCC2)[C@@]2(CCc3ccccc3)c3[nH]c4ccc(Cl)cc4c3CCN2C1=O)NCCCn1ccnc1` was 28.2 µM (active).
Turning to `O=C(Oc1ccc(OC(=O)C2CCC2)cc1)C1CCC1`, the Potency entry was “inactive”.
The value for `COc1ccc(N2CCN(C(=O)COC(=O)CCc3ccccc3)CC2)cc1` was “inactive”; that for `COc1ccc(-n2cc(-c3ccccc3)c3c(NCCCN4CCOCC4)ncnc32)cc1` was “inactive”; that for `O=C(O)c1ccc(S(=O)(=O)N2CCC(NC(=O)C3CCCCC3)CC2)cc1` was “inactive”.
The value for `O=C(COC(=O)/C=C/c1ccc(S(=O)(=O)N2CCc3ccccc32)cc1)NC1CCS(=O)(=O)C1` (stereo not given) was “inactive”; that for `Cc1ccc(C(=O)c2coc3c2C(=O)C(=O)c2ccccc2-3)cc1` was 39.8 µM (active); that for `Cc1nc(SCc2ccccc2)c2ccsc2n1` was “inactive”.
For `COc1cccc(C2C=C(c3ccc(Br)s3)Nc3ncnn32)c1OC` (stereo not given) the value was “inactive”; for `CN(C)c1ccc(/C=N/NC(=O)c2cccc(N3CCCC3=O)c2)cc1`, “inactive”.
Regarding `COc1ccc(-c2cc(C(=O)Oc3ccccc3)c3cc(C)ccc3n2)cc1`, the Potency is 35.5 µM (active).
The value for `COc1ccc(C(=O)c2sc3nc(C)cc(-c4cccs4)c3c2N)cc1` was “inactive”; that for `CC(C)c1c(C(=O)N/N=C/c2ccco2)nnn1-c1nonc1N` was “inactive”; that for `Cc1ccc2nc3nc(NCC4CCCO4)c(C(=O)NC4CCCC4)cc3c(=O)n2c1` (stereo not given) was “inactive”.
For `COC(=O)[C@]12CCCCC=C1N(CCC1=CCCCC1)C(=O)[C@H](CC(=O)N1CCN(C(=O)c3ccco3)CC1)C2` the value was 22.4 µM (active); for `Nc1cccc2nc3ccccc3cc12`, “inactive”.
The value for `CC1=CC2C(C(O)CC3(C)C2CC(C)C32OCOC23COCO3)C2(C)CC(C=O)=C(O)C=C12` (stereo not given) was 15 µM (active); that for `CC(=O)N/N=C/c1cc(C(C)C)cc(/C=N/NC(C)=O)c1O` was “inactive”.
As to `O=C(N/N=C/c1cc(Cl)cc([N+](=O)[O-])c1O)c1ccccc1NS(=O)(=O)c1cccs1`, the Potency result is “inactive”.
The value for `Cc1ccc(S(=O)(=O)N2CCCCC2)cc1C(=O)N(C)CC(=O)Nc1ccc(Cl)c(C(F)(F)F)c1` was 35.5 µM (active); that for `O=C(Nc1ccc(Cl)cc1)Nc1cccc2nsnc12` was “inactive”; that for `Cc1cc(C)c(OCCN2CCOCC2)c(Cl)c1` was “inactive”.
For `COc1ccc(N(Cc2cc(O)nc3ccccc23)C(=O)CCl)cc1` the value was 39.8 µM (active); for `CCOC(=O)c1c(CC(C)C)csc1N`, “inactive”; for `CC(C)(C)c1ccc(C(=O)N2CCC(=O)N([C@H](COCc3ccccc3)Cc3ccccc3)CC2)cc1`, 35.5 µM (active).
For `Cc1cc(Br)ccc1-n1nc(C)c(/C=N/c2cccc3nsnc23)c1O` the value was “inactive”.
`COCCNC(=O)/C(C#N)=C/c1c(N2CCN(C)CC2)nc2ccccn2c1=O`: the Potency entry is “inactive”.
The value for `CC(C)=CCc1c(O)c(CC=C(C)C)c2occ(-c3ccc(O)cc3)c(=O)c2c1O` was 39.8 µM (active).
For the compound `CN1/C(=C/C=C/c2n(C)c3cc([N+](=O)[O-])c([N+](=O)[O-])cc3[n+]2C)C(C)(C)c2ccccc21`, the Potency is 7.94 µM (active).
For `CCn1nc(NC(=O)c2ccccc2)c2cc3cccc(C)c3nc21` the value was “inactive”; for `COc1cc(/C=C2\SC(=S)N(NC(=O)c3ccc(O)cc3)C2=O)ccc1O`, 12.6 µM (active).
For `CC(C)=CCC[C@H](C)C[C@@H]1Cc2nc(S)nc(O)c2[C@@H](c2ccc(F)cc2)O1`, the Potency was 28.2 µM (active).
For `COC(=O)c1scc(C)c1NC(=O)CSc1ccc(Cl)cc1` the value was “inactive”.
The value for `Cc1sc2nc3ccc(NCc4ccco4)nn3c(=O)c2c1C` was “inactive”.
For `Cc1nn(-c2ccccc2)nc1C(=O)NNC(=O)c1cccc2ccccc12` the value was “inactive”; for `CC(C)=CC(=O)Nc1cccc(S(=O)(=O)NC2=NCCCCC2)c1`, “inactive”.
On to `COc1cccc(NC(=O)N2CCCC2C(=O)Nc2cc(C)ccc2OC)c1` (stereo not given), for which the Potency result was “inactive”.
For `Nn1c(SCC(=O)Nc2c(F)cc(F)cc2Br)nnc1C1CCCCC1` the value was “inactive”; for `COC(=O)C1=NN(c2ccc(OC)cc2)C2C(=O)N(c3ccccc3OC)C(=O)C12` (stereo not given), “inactive”; for `Nc1c(S(=O)(=O)c2ccccc2)c2nc3ccccc3nc2n1/N=C/c1cccc(O)c1`, 39.8 µM (active).
The value for `O=C(Cc1nc2ccccc2[nH]1)c1ccc(Cl)cc1` was “inactive”; that for `COc1ccc(C2CC(c3ccccc3)=NN2c2ccc(S(N)(=O)=O)cc2)cc1` (stereo not given) was “inactive”.
For `Cc1cc(Br)ccc1NC(=O)CNC(=O)c1cnn(C)c1` the value was “inactive”; for `N=C(N)Nc1nc(-c2ccccc2)c2ccccc2n1`, 1.41 µM (active).
As for `COc1ccc(CNCCC(c2ccc3c(c2)OCO3)c2ccccc2OC)cc1` (stereo not given), the Potency was 22.4 µM (active).
The value for `CC(Oc1cccc(Cl)c1)C(=O)Nc1nc(-c2ccccn2)cs1` (stereo not given) was 39.8 µM (active); that for `COc1ccc(/C=C2\CCC/C(=C\C=N\N(C)C)C2=O)cc1` was 11.2 µM (active); that for `CCOCCCn1c(=N)c(C(=O)NC2CCCC2)cc2c(=O)n3cccc(C)c3nc21` was “inactive”.
As to `Cc1cc(S(=O)(=O)c2ccc([N+](=O)[O-])cn2)ccc1Br`, the Potency is 29.9 µM (active).
The value for `CC(C)CC(COCc1cccc(Cl)c1)N1CCN(C(=O)c2ccc(C(F)(F)F)cc2)CCC1=O` (stereo not given) was 39.8 µM (active); that for `COc1cc(C(=O)N2C(=O)c3cccc(N)c3C2=O)cc(OC)c1OC` was “inactive”.
The value for `CCCOC(=O)c1cccc(Nc2nc(-c3cccnc3)nc3ccccc23)c1` was 35.5 µM (active); that for `CCCCn1c(=O)nc2n(-c3ccccc3)c3ccccc3cc-2c1=O` was “inactive”.
Consider `Clc1ccc(C2=CC(c3ccco3)n3ncnc3N2)cc1` (stereo not given), for which the Potency result is “inactive”.
The value for `Nc1cc(O)nc(SCC(=O)N2CCN(S(=O)(=O)c3ccc4ccccc4c3)CC2)n1` was “inactive”; that for `CCN1C(=O)c2cccc3c(S(=O)(=O)NCc4ccccc4)ccc1c23` was “inactive”; that for `CCN(CC)c1ccc(N)cc1` was 31.6 µM (active).
In the case of `CCOC(=O)c1sc(NC(=O)CSc2nc3c(cc2C#N)CCCCCC3)c(C#N)c1C`, the Potency result is “inactive”.
The value for `Cc1ccc(N(Cc2cc3ccccc3nc2O)C(=O)c2cccs2)cc1` was “inactive”; that for `COc1ccccc1NCC(=O)N/N=C/c1sccc1C` was “inactive”; that for `Cc1cc(C)nc(-n2nc(C)c3c2NC(=O)CC3c2ccccc2OC(C)C)n1` (stereo not given) was 25.1 µM (active).
As for `O=C(COc1ccc(Br)cc1)NNC(=O)c1ccc(-n2cncn2)c([N+](=O)[O-])c1`, the Potency result is “inactive”.
With `Cn1c(=O)c2c(nc(NCc3ccccc3)n2Cc2ccc(Cl)c(Cl)c2)n(C)c1=O`, the Potency was 35.5 µM (active).
The value for `CC1=CC(C)(C)Nc2ccc(OC(=O)CCN3C(=O)c4ccccc4C3=O)cc21` was 25.1 µM (active); that for `CC(=O)c1cc2ccc(O)cc2oc1=O` was “inactive”; that for `CCCS(=O)(=O)c1nc(S(=O)(=O)c2ccc(C)cc2)c(N2CCN(CCO)CC2)s1` was “inactive”.
Consider `Cc1ccc(S(=O)(=O)NCc2c(-c3ccccc3)noc2C)cc1`, for which the Potency entry is “inactive”.
With `COc1cc(/C=C2/CCC/C(=C\c3cc(O)c(OC)c(Cl)c3)C2=O)cc(Cl)c1O`, the Potency is 39.8 µM (active).
With `Cc1nn(CCN)c(C)c1Cl`, the Potency result was “inactive”.
For `CCOC(=O)C1(C)C(=O)CC2c3nc4ccccc4cc3CN2C1=O` (stereo not given) the value was “inactive”.
For the compound `CC1(C)Nc2ccccc2C(=O)N1c1ccc(Br)cc1`, the Potency entry is “inactive”.
For `COc1ccc(CCN2C(=O)CC(C(N)=O)S/C2=N\c2ccccc2)cc1` (stereo not given) the value was “inactive”.
For `O=C(CCCn1c2ccccc2c(=O)c2ccccc21)Nc1cccc(Cl)c1` the value was “inactive”.
The value for `Cc1c(C(=O)Nc2ccc(S(=O)(=O)N(C)C3CCN(C)CC3)cc2)oc2c(Cl)cccc12` was 39.8 µM (active).
Consider `COC(=O)C(=O)C/C(=N/Nc1ncnc2ccccc12)c1ccc(Cl)cc1`, for which the Potency result was “inactive”.
For `CC1CCN(c2ccc3c(c2)S(=O)(=O)c2ccccc2C3=O)CC1` the value was “inactive”; for `CCc1ccc2c(c1)/C(=C/C(=O)c1cccs1)C(=O)N2`, 20 µM (active); for `Cc1ccc(C(=O)c2oc3ccccc3c2NC(=O)c2cc(-c3ccccc3O)[nH]n2)cc1`, “inactive”.
As to `COc1ccc(C(=O)c2[nH]c(N)c(C(=O)NCCc3c[nH]c4ccccc34)c2-c2ccccc2Br)cc1`, the Potency was 31.6 µM (active).
As for `Cc1nc2nc(-c3cccs3)cn2nc1C`, the Potency result was “inactive”.
For `Cc1ccc2cc(C#N)c(NCc3ccccc3)nc2c1` the value was “inactive”; for `CSc1ccc(/C=C/C(=O)OCC(=O)N2CCc3ccccc32)cc1`, “inactive”.
For `C=CC[C@@H](CC(=O)N[C@@H](CO)Cc1ccccc1)C(=O)N[C@H](COC(=O)[C@H](CC=C)CC(=O)OC(C)(C)C)Cc1c[nH]c2ccccc12` the value was 28.2 µM (active).
Regarding `CC(NC(=O)/C(C#N)=C/c1ccc(OCC(=O)O)cc1)c1ccccc1` (stereo not given), the Potency entry was “inactive”.
Take `CCOC(=O)c1c(N)sc(C(=O)Nc2ccccc2)c1C`: the Potency result was “inactive”.
The value for `COc1ccc(-n2cc(-c3ccccc3)c3c(NN4CCOCC4)ncnc32)cc1` was “inactive”; that for `COc1cccc(C2=CC(c3ccccc3F)n3ncc(C(=O)Nc4ccc(F)cc4)c3N2)c1` (stereo not given) was “inactive”.
The value for `COCCCC1CCN(C(=O)C2CCC(=O)N(CCCc3ccccc3)C2)CC1` (stereo not given) was “inactive”; that for `COc1cccc(-n2cnnc2S)c1` was “inactive”.
Consider `Cc1ccccc1NCC(=O)Nc1cc(S(=O)(=O)N2CCCCC2)ccc1C`, for which the Potency entry is “inactive”.

The values above are taken from ChEMBL document CHEMBL1201862, “PubChem BioAssay data set” (2004).
